IL1B secr inh: inhibitors of inflammasome signaling (IL-1 beta secretion). THP-1 LPS/ATP IL-1B secretion, AlphaLISA, 16 h; active compounds read low. activity change, % at 57.5 µM. 360,000 compounds, 4.7% hits; in the data active = activity change below about -50%; inconclusive = mostly about -30% to -49%
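THP-1 cells pretreated 1 hr with compounds (up to 57.5 uM final), then stimulated with LPS (250 ng/mL final) plus ATP (1.25 mM final); secreted IL-1B measured by AlphaLISA after 16 hr, decreased signal indicating inhibition.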
ELG1 DNA repair: inhibitors of ELG1-dependent DNA repair in HEK293T cells; HEK293T ELG1-luciferase reporter, luminescence, 16 h; DNA damage induced by 5-fluorouridine; Potency, µM (highest dose often 46.1 µM), actives largely listed as inhibitors; 330,000 compounds, 2.3% hits; AID 504467; note: nearly all actives have a fitted effect of over 55% in size
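5-Fluorouridine DNA damage + compound/DMSO, 2,000 cells/well, 16 h, 37 °C/5% CO2. ONE-Glo, 30 min RT, luminescence. Readout = decrease in reporter signal.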
DT40 TDP1 no CPT: qHTS for Inhibitors of human tyrosyl-DNA phosphodiesterase 1 (TDP1): qHTS in cells in absence of CPT; DT40 Tdp1-/- hTDP1 cells, no CPT, ATP luminescence, 48 h; 420,000 compounds, 15% hits; Potency, µM (doses to about 46.2 µM), most hits filed as inhibitors; note: nearly all actives have a fitted effect of over 55% in size
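Stably hTDP1-transfected Tdp1-null chicken DT40 cells were treated with library compounds minus camptothecin and grown for at least 48 hr at 37 °C, after which cellular ATP was quantified by luminescence.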
VP16 counter: counter-screen for ROR gamma inhibitors: Gal4-VP16 reporter | Drosophila S2 Gal4-VP16 UAS-luciferase, luminescence, 20 h | Potency, µM (series often up to 53.6 µM), most hits filed as inhibitors | 310,000 compounds, 3.5% hits;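 note: Gal4-VP16 expression switched on by copper sulfate through the metallothionein promoter; nearly all actives have a fitted effect of over 50% in size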
RORg inh: ROR gamma (mouse) transcription inhibition; P51450; Drosophila S2 Gal4-RORgamma UAS-luciferase reporter, 20 h; Potency, µM (highest dose often 53.6 µM), hits mostly inhibitors; 310,000 compounds, 5.4% hits; AID 2551; note: nearly all actives have a fitted effect of over 60% in size
Target sequence (P51450 whole entry, looked up, the tested form may be a part): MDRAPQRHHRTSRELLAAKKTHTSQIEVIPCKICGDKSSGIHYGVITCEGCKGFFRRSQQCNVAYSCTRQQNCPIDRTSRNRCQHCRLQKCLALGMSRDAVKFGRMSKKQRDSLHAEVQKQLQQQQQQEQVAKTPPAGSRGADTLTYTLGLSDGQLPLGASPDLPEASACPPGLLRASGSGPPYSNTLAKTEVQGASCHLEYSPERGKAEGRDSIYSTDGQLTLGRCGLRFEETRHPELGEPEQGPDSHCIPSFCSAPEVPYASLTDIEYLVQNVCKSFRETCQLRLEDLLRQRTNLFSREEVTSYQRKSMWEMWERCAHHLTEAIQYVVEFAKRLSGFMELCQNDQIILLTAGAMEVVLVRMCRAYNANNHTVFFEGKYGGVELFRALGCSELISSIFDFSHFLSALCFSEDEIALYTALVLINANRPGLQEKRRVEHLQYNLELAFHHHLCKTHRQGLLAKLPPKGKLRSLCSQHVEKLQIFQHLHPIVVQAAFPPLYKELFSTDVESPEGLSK
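A Gal4/UAS one-hybrid system in insect cells: metallothionein-promoter Gal4–ROR gamma fusion plus Photinus luciferase reporter. Copper sulfate 700 uM final, 20 hr ambient incubation, luminescent detection after 10 min with reagent.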
TDP1 cell CPT: growth inhibition of DT40 Tdp1-/-;hTDP1 cells with camptothecin (screen for TDP1 inhibitors); 420,000 compounds, 12% hits; Potency, µM (series often up to 46.2 µM), usual class: inhibitors; AID 686979; chicken DT40 Tdp1-/-;hTDP1 cells + 20 nM CPT, ATP luminescence, 48 h; note: nearly all actives have a fitted effect of over 55% in size
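Chicken DT40 Tdp1-/- cells stably complemented with human TDP1 were seeded at 400 cells/well in medium containing 20 nM camptothecin, exposed to pin-transferred compounds, and grown at 37 °C for at least 48 hr. Viability was read as ATP luminescence.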
Numbers stand for hits; – = inactive; ? = inconclusive; · = not tested or not shown. In the library only some 21% were active in any assay of this set; here they are far more common. Unless noted, calls come from the whole dose curve; as a rule, active = well fitted curve in the direction sought with a large enough effect; inconclusive = small, poorly fitted or top-dose-only effect, or another doubt; inactive = no such curve, though single readings can be large; an effect the other way counts as inactive or inconclusive.

SMILES	IL1B secr inh	ELG1 DNA repair	DT40 TDP1 no CPT	VP16 counter	RORg inh	TDP1 cell CPT
CC(=O)N1CCc2c(sc(NC(=O)CN3C(=O)CCC3=O)c2C(N)=O)C1	–	–	–	–	?	–
CN(C(=S)Nc1ccccc1F)C1(c2ccccc2Cl)CCCCC1=O (stereo unspecified)	–	–	–	–	–	–
CCOc1ccccc1C(=O)NCC(=O)Nc1ccc2c(c1)OCO2	–	–	–	·	·	–
Cc1cc(C)nc(N/C(=N\S(=O)(=O)Cc2ccccc2)Nc2cccc(Cl)c2C)n1	–	–	?	–	–	?
CCOC(=O)[C@]12CCC=C1N(Cc1cccc3ccccc13)C(=O)[C@H](CC(=O)NCCc1ccccc1OC)C2	?	·	18µM	·	·	?
COC(=O)N/N=C(\C)c1ccc(Br)cc1	–	?	–	–	–	–
COc1ccc(C)c2sc(N(CCCN(C)C)C(=O)c3ccc(S(=O)(=O)N4CCc5ccccc5C4)cc3)nc12	-95.6	·	2.31µM	·	·	2.91µM
Cc1cc(N2CCN(c3ccccn3)CC2)n2c(nc3ccccc32)c1C#N	–	–	18µM	–	–	?
O=C(c1cc(-c2ccc(F)cc2)nc2ccccc12)N1CCC1	–	?	?	·	·	?
CCOC(=O)CN(C(=O)COC(=O)C1=NNC(=O)CC1)c1ccc(F)cc1	–	?	–	·	·	–
CC(C)c1ccc(NC(=S)NC2CCCCCC2)cc1	?	?	?	16µM	2.2µM	?
Cc1noc(NS(=O)(=O)c2ccc(NC(=O)C(F)(F)C(F)(F)C(F)(F)F)cc2)c1C	–	·	–	·	·	–
CC1(C(=O)NS(=O)(=O)c2ccc(F)cc2F)CCN1C(=O)CC(c1ccccc1)c1ccccc1 (stereo unspecified)	–	·	?	·	·	?
O=C(c1cc2nc(-c3ccco3)cc(C(F)(F)F)n2n1)N1CCN(c2ccccn2)CC1	–	?	13µM	–	–	26µM
CCCn1c(=O)c(C(=O)NCCc2ccc(OC)cc2)c(O)c2ccccc21	–	–	?	13µM	?	?
CCCCn1c(N)c(N(CC(C)C)C(=O)Cc2ccc3c(c2)OCCO3)c(=O)[nH]c1=O	–	–	–	·	·	–
CN1CCC2(CC1)N=C(c1ccc(F)cc1)C(=S)N2C(=O)c1ccccc1	–	–	12µM	?	?	7.3µM
O=[N+]([O-])c1ccc(/C=C/c2ccnc3ccccc23)c([N+](=O)[O-])c1	·	·	20µM	·	·	35µM
C=C(C)Cn1c(-c2ccc(OC)cc2)nc2ccccc21	–	–	15µM	–	–	13µM
CC(C)(C)NC(=O)c1ccc2c(c1)C1C3CCC(C3)C1C(c1ccccc1)N2 (stereo unspecified)	?	–	11.6µM	–	?	13µM
COc1ccc(-n2c(=O)c(-c3cccs3)nc3cnc(OC)nc32)cc1	·	·	?	–	–	–
O=C(C1CCN(c2nnc(-n3cccc3)s2)CC1)N1CCN(Cc2ccc3c(c2)OCO3)CC1	–	?	14.6µM	–	–	?
CC(C)=C1SC(N2CCN(c3cccc(Cl)c3)CC2)=NC1=O	-58.9	?	?	–	–	?
CCN(CC)c1ccc(/C=N/NC(=O)c2cc(C)nc3ccccc23)cc1	–	–	?	?	11µM	–
Cn1c(SCc2ccccc2F)nc2ccccc2c1=O	–	·	?	·	·	–
SMILES	IL1B secr inh	ELG1 DNA repair	DT40 TDP1 no CPT	VP16 counter	RORg inh	TDP1 cell CPT
CC(C)Cn1c(=O)c(C(=O)NCc2ccc3c(c2)OCO3)c(O)c2ccccc21	–	?	?	?	?	23µM
COc1ccc(-c2cc3c(=O)n(CC(=O)Nc4cccc(Cl)c4)ncn3n2)cc1	–	?	–	–	–	–
COc1ccc(N(C)C(=O)Cn2cc(S(=O)(=O)N3CCN(c4ccccc4F)CC3)c3ccccc3c2=O)c(OC)c1	·	·	23µM	·	·	–
O=C(NCC(c1ccc2c(c1)OCO2)N1CCOCC1)c1ccccc1F (stereo unspecified)	·	·	–	·	·	?
Cn1cnc([N+](=O)[O-])c1Sc1nc(N)nc2c1ncn2C1CC(O)C(CO)O1 (stereo unspecified)	–	·	13µM	·	·	?
O=C(O)C1=C(C2CCCCC2)C(=O)c2ccccc21	-55	·	–	·	·	–
COC(=O)c1c(NC(NC(=O)CC(C)C)C(Cl)(Cl)Cl)sc2c1CCC2 (stereo unspecified)	–	–	?	–	–	?
CCn1c(=O)c(C(=O)NNC(=O)c2ccccc2Br)c(O)c2ccccc21	–	–	?	?	?	?
COC(=O)c1ccc(COC(=O)[C@@H]2CC(O)CN2S(=O)(=O)c2ccccc2[N+](=O)[O-])cc1 (stereo partly specified)	-97.4	–	–	·	·	–
COc1ccc(-n2ccn3c(CCC(=O)N4CCN(c5cccc(C)c5C)CC4)nnc3c2=O)cc1	–	–	–	–	–	?
Cc1ccc(COCC(CC(C)C)N2CCN(C(=O)c3cccc(C(F)(F)F)c3)CCC2=O)cc1 (stereo unspecified)	–	–	?	–	?	?
CCOc1ccc(Cl)cc1-c1cc(C(=O)Nc2ccc(OC)cc2OC)[nH]n1	–	·	18µM	·	·	?
CCOc1ccccc1NC(=O)c1cc(=O)c2ccc(C)cc2o1	·	·	–	·	·	–
O=C(NCc1ccccn1)c1cc(-c2ccc(Br)cc2)nc2ccccc12	–	?	13µM	–	–	?
Cn1c(O)c(C(C#N)=C2N=c3ccccc3=N2)c2ccccc21	–	–	11.6µM	–	–	8.2µM
CCc1ccc(OCC(=O)Nc2ccc(N3CCN(C(=O)c4ccccc4)CC3)cc2)cc1	–	–	–	–	–	?
COc1ccc(-c2csc(NC(=S)NC(=O)c3cccs3)n2)cc1OC	–	20.6µM	11.6µM	14.1µM	4.47µM	14.6µM
COCCCNC(=O)c1cn(C)c(=O)c2c1c1ccccc1n2C	–	–	–	–	–	–
Cc1c(NC(=O)c2cnn3c2NC(c2ccco2)CC3C(F)(F)F)c(=O)n(-c2ccccc2)n1C (stereo unspecified)	–	–	?	–	–	–
CN1CCN(c2sc(S(C)(=O)=O)nc2S(=O)(=O)c2ccc(Cl)cc2)CC1	?	–	–	–	–	–
Cc1cccc(NC(=O)CSc2nc(-c3ccco3)nc3cc(=O)[nH]n23)c1	·	·	–	·	·	–
